Vaccinia mCherry: inhibitors of vaccinia virus infection (mCherry reporter signal); Vaccinia virus mCherry reporter infection, fluorescence; Potency, µM (highest dose often 36.5 µM), for the others: top-dose activity change, negative = inhibition, usual class: inhibitors; 310,000 compounds, 0.63% hits; AID 720579; calls by dose curve; tested in A549 cells; note: % is set by controls: 0 for no effect and ±100 for the full control effect; nearly all actives have a fitted effect of over 35% in size
Pf growth 96h: P. falciparum growth inhibition at 96 hour, primary screen for plastid delayed-death inhibitors; AID 504834; Potency, µM (doses to about 28.7 µM), inactives show at the highest dose activity change, negative = inhibition, usual class: inhibitors; P. falciparum luciferase reporter growth, 96 h; 320,000 compounds, 6.9% hits; note: % is set by controls: 0 for no effect and ±100 for the full control effect
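Cell-based qHTS: luciferase-tagged P. falciparum in erythrocytes (2% hematocrit, 0.05% parasitemia final) incubated with compounds for 96 hours, 37 C, 5% CO2; luciferase detection reagent then added and luminescence measured.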
NS1 function inh: influenza NS1 inhibition. 270,000 compounds, 0.4% hits. AID 2326. Potency, µM (doses to about 46.1 µM), inactives show top-dose activity, positive = more growth; calls by dose curve; note: actives are rising curves; nearly all actives have a fitted effect of over 50% in size
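A cell-based growth assay was used: compounds that relieve NS1-induced slow growth of budding yeast raise OD600. Assay medium was yeast nitrogen base with ammonium sulphate and -URA supplement, pH 6.0, with 2% galactose.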
HCV inh: HCV inhibition. Huh7.5.1 HCVcc-Cre infection, luciferase reporter, 44 h. Potency, µM (top dose mostly 41.8 µM), for the others: top-dose activity change, negative = inhibition, actives largely listed as inhibitors. 340,000 compounds, 3.4% hits. AID 651820; note: % is set by controls: 0 for no effect and ±100 for the full control effect
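Whole-lifecycle infectious HCVcc-Cre system; cells 1,000/well, compound then virus (~0.5 moi) added 4 h after plating, 44 h culture. Luciferase read 15 sec following 15 min substrate incubation, room temp.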
Vaccinia Venus: vaccinia inhibition (Venus reporter); Potency, µM (doses to about 36.5 µM), without a hit: at the top dose activity change, negative = inhibition, hits mostly inhibitors; Vaccinia virus Venus reporter expression, fluorescence; 330,000 compounds, 0.46% hits; AID 720580; calls by dose curve; tested in A549 cells; note: % is set by controls: 0 for no effect and ±100 for the full control effect; nearly all actives have a fitted effect of over 30% in size
Pf growth 48h: P. falciparum growth inhibition at 48 hours (one generation) | P. falciparum luciferase growth in erythrocytes, 48 h | Potency, µM (highest dose often 28.7 µM), without a hit: at the top dose activity change, negative = inhibition, most hits filed as inhibitors | 310,000 compounds, 5.9% hits | AID 504832; note: % is set by controls: 0 for no effect and ±100 for the full control effect
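Parasite viability was followed by luminescence of a genomically integrated firefly luciferase. Cultures held 0.1% parasitemia at 2% hematocrit (final), incubated under 5% CO2 at 37 C.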
Starred values were filed as active, the others as inactive; i = inactive; ? = inconclusive; nt = not tested or not shown; [ ] = dose if it differs, or a comment. Shown are actives, neighbours in structure and some others; about 11% of the full set was active somewhere. Unless noted, calls come from the whole dose curve; as a rule, active = well fitted inhibition curve with a large enough effect; inconclusive = small, poorly fitted or top-dose-only effect, or another doubt; inactive = no such curve, though single readings can be large or run the other way. Potency is the fitted concentration of half-maximal effect.

SMILES	Vaccinia mCherry	Pf growth 96h	NS1 function inh	HCV inh	Vaccinia Venus	Pf growth 48h
CCn1c(=O)cc(OCC(=O)Nc2ccccc2N2CCN(C)CC2)c2ccccc21	51.0%	9.28µM*	?	-19.8%	9.1%	nt
Cc1ccccc1N1CCN(c2ncnc3scc(-c4cccs4)c23)CC1	nt	-43.4%	9.5%	10µM*	nt	?
COc1ccc(-c2ccccc2)cc1NCc1ccccc1C	-20.5%	?	-5.9%	-15.4%	3.4%	68.0%
Cc1cccc(C)c1NC(=O)N1CCC(N2CCCCC2)CC1	-14.1%	?	-5.3%	7.3%	-12.7%	10.6%
CCOc1ccc(NC(=O)CSC2=NN3CCCC(=O)N=C3S2)cc1	nt	-2.0%	22.3%	-19.5%	nt	?
CC(=O)Nc1ccc(Nc2nc(C)c([N+](=O)[O-])c(N(C)c3ccccc3)n2)cc1	-12.5%	?	8.3%	17.8µM*	-8.1%	?
CCn1c2ccc(F)cc2c2nnc(NN)nc21	-11.4%	3.7µM*	11.0%	-2.7%	-23.1%	?
COc1ccccc1N1CCN(C(=O)c2ccccc2Oc2ccccc2)CC1	-9.2%[1.46 µM]	?	-42.9%	?	-18.8%	13.1µM*
COc1ccc(-n2c(C)cc(C(=O)COC(=O)Cc3n[nH]c(=O)c4ccccc34)c2C)cc1	-0.6%	2.08µM*	16.9%	?	-16.1%	11.7µM*
C[C@H](CO)N1C[C@H](C)[C@H](CN(C)C(=O)Nc2ccnc(N3CCOCC3)c2)OCc2cnnn2CCCC1=O	-9.4%	nt	nt	nt	-9.4%	nt
Cc1cccc2cc(/C=N/NC(=O)CN3CCOCC3)c(Cl)nc12	-5.7%	0.0%	-8.0%	15.6%	1.6%	33.9%
Cc1noc(/C=C/c2cccs2)c1S(=O)(=O)N1CCC(C(=O)Nc2ccc(F)c(Cl)c2)CC1	-19.3%	nt	nt	nt	-22.1%	nt
O=C(NCc1ccc(F)cc1)C(=O)NCC1CCCN1S(=O)(=O)c1ccccc1 (configuration not stated)	-7.3%	-24.5%	nt	-10.5%[8.37 µM]	-22.7%	-19.0%
CN(C(=O)c1ccc(N2CCCCC2)c([N+](=O)[O-])c1)C1CCS(=O)(=O)C1 (configuration not stated)	0.9%	nt	nt	?	9.3%	nt
O=C(NCc1ccccn1)C1CCN(C(=O)c2cc3sccc3n2Cc2ccc(F)cc2)CC1	nt	?	nt	-15.7%	nt	-28.2%
CC1CCCN(S(=O)(=O)c2ccc(NC(=O)Cc3ccc(S(=O)(=O)N4CCOCC4)s3)cc2)C1 (configuration not stated)	-9.0%	7.38µM*	nt	?	-14.0%	?
CC(=O)Nc1cccc2c1C(=O)N(c1ccccc1C)C2=O	i	?	nt	9.3%	-0.5%	3.1%
CCOC(=O)C1(CC2CC2)CCN(Cc2cnc(N(C)C)s2)CC1	nt	-26.7%	-2.3%	-6.8%	nt	-0.7%
C#CC[N+](CC)(CC)CC#Cc1cccc(Cl)c1	-29.4%	?	18.0%	-20.2%	-23.9%	10.4µM*
CCCCCCNC(=O)N[C@@H](C(=O)NCCC[C@H]1CN2C(=NC[C@@H]2Cc2ccccc2)N1CCc1cccc(OC)c1)C(C)C	i	1.31µM*	-5.9%	-13.7%	-24.4%	13.1µM*
CCN(CC)S(=O)(=O)c1ccc(C)c(NC(=S)N2CCN(C/C=C/c3ccccc3)CC2)c1	?	?	-3.8%	8.91µM*	?	?
O=C(c1ccccc1)C(O)C(c1ccccc1)N1CCOCC1 (configuration not stated)	nt	32.3%	-2.1%	8.8%	nt	-0.2%
O=C(NCCc1ccc(F)cc1)C(=O)NCC1CCCN1S(=O)(=O)c1ccccc1 (configuration not stated)	?	?	nt	11.2µM*	-22.8%	?
CCCCCCCCNc1ncnc2ccccc12	?	5.22µM*	-153.3%	0.794µM*	?	nt
Cc1c(N=Cc2c(O)n(Cc3ccco3)c(=O)c3ccccc23)c(=O)n(-c2ccccc2)n1C	-32.0%	16.8%	-1.3%	?	-22.4%	11.7µM*
SMILES	Vaccinia mCherry	Pf growth 96h	NS1 function inh	HCV inh	Vaccinia Venus	Pf growth 48h
Cc1cc(C)n(CCc2nc(-c3ccco3)cs2)n1	nt	-38.5%	6.8%	-1.6%	nt	nt
Cc1ccc(S(=O)(=O)N2CCN(C(=O)CC(C)n3nc(C)c(Cl)c3C)CC2)cc1C (configuration not stated)	nt	11.7µM*	-5.9%	-10.0%	nt	?
CC(=O)Nc1ccc(N(C)C)cc1[N+](=O)[O-]	nt	0.0%	-3.7%	12.5%	nt	2.62µM*
O=C(NC(=S)Nc1ccc(N2CCOCC2)cc1)c1ccc2c(c1)OCCO2	nt	26.7%	26.2%	7.94µM*	nt	17.1%
CCOC(=O)C1(Cc2cccc(OC)c2)CCN(Cc2ccc(OC)c(OC)c2)CC1	i	?	-2.5%	11.2µM*	-18.2%	?
CCOCCCN(Cc1ccco1)C(=O)c1cc2c(=O)[nH]c3ccc(C)cc3c2s1	?	-11.1%	17.5%	?	-29.3%	nt
CCc1ccc2c(c1)c1nnc(NN)nc1n2CC	-20.6%	?	18.3%	?	-23.9%	?
O=c1c([N+](=O)[O-])c[nH]c2ccccc12	i	19.4%	6.7%	7.5%	-8.2%	?
Cc1cccc(CC(=O)Nc2ccc(C(=O)N3CCOCC3)cc2)c1	i	2.33µM*	5.0%	nt	-15.6%	7.9%
COCCCNC(=O)Nc1ccc2c(c1)N(C)C(=O)CS2	-15.5%	?	1.9%	12.9%	-14.2%	nt
COc1cccc(CC(=O)Nc2cc(C(F)(F)F)ccc2N2CCCC2)c1	nt	13.1µM*	9.8%	-28.4%	nt	?
C/C=C(\C)C(=O)NCCN1C2=NC[C@H](Cc3ccc(O)cc3)N2C[C@H]1Cc1ccc(O)cc1	-27.7%	?	0.0%	1.4%	-4.3%	?
CCCC(=O)NC(Nc1cccc(C(F)(F)F)c1)C(Cl)(Cl)Cl (configuration not stated)	?	1.85µM*	-29.9%	-5.8%	?	?
COc1cccc(-c2cc(C(=O)Nc3ccc(N(C)C(C)=O)cc3)c3cc(Br)ccc3n2)c1	nt	nt	nt	11.2µM*	nt	nt
O=C(COc1ccccc1)Nc1ccccc1N1CCN(c2ccccc2)CC1	i	2.94µM*	-8.9%	-3.8%	-14.8%	?
Cc1cccn2c(CN[C@H]3CCCCNC3=O)c(C(=O)N3CCOCC3)nc12	-11.5%	9.28µM*	-3.8%	3.3%	-1.9%	7.8%
O=C(CCCC1=NS(=O)(=O)c2ccccc2N1)OCc1ccc(Cl)cc1	-12.8%	?	-11.9%	-11.9%	-13.8%	?
